Where “and” joins values, the source holds several entries; their conditions need not be identical. Identical values can stand only once. About 83,000 compounds went through this panel and 20% of them were active in at least one assay; those are over-represented in the sample as a whole.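 Compound tested at a single concentration for 48 hours in 96-well plates; a percent growth value below 10 was scored as active.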 Calls of active or inactive are those of the source.
What was measured:
Experiment in all cases: NCI-60 one-dose screen, 48 h (100 = growth as untreated, 0 = no growth, -100 = all killed)
DU-145 prostate = system: DU-145 prostate
K-562 leukemia = system: K-562 leukemia
MALME-3M melanoma = system: MALME-3M melanoma
MDA-MB-231 breast = system: MDA-MB-231 breast
RXF 393 renal = system: RXF 393 renal
SF-268 CNS = system: SF-268 CNS
SF-295 CNS = system: SF-295 CNS
SF-539 CNS = system: SF-539 CNS
UACC-257 melanoma = system: UACC-257 melanoma
M14 melanoma = system: M14 melanoma

Measured: growth

CCOC(=O)c1cc2c(n1Cc1cc(OC)cc(OC)c1Br)-c1nc(NC(C)=O)sc1CCC2
inactive: DU-145 prostate; 10 µM unless noted 89.3% | K-562 leukemia; 10 µM unless noted 81.4% | MALME-3M melanoma; 10 µM unless noted 122% | MDA-MB-231 breast; 10 µM unless noted 74.7% | RXF 393 renal; 10 µM unless noted 61% | SF-268 CNS; 10 µM unless noted 67.1% | SF-295 CNS; 10 µM unless noted 76.4% | SF-539 CNS; 10 µM unless noted 85.6% | UACC-257 melanoma; 10 µM unless noted 53% | M14 melanoma; 10 µM unless noted 84.9%

COc1ccc(CCNC(=O)COc2cc3c(Nc4ccc(F)c(Cl)c4)ncnc3cc2OC)cc1OC
inactive: DU-145 prostate; 10 µM unless noted 58% | K-562 leukemia; 10 µM unless noted 112% | MALME-3M melanoma; 10 µM unless noted 86.9% | MDA-MB-231 breast; 10 µM unless noted 94.4% | RXF 393 renal; 10 µM unless noted 96% | SF-268 CNS; 10 µM unless noted 85.7% | SF-295 CNS; 10 µM unless noted 98.1% | SF-539 CNS; 10 µM unless noted 103% | UACC-257 melanoma; 10 µM unless noted 110% | M14 melanoma; 10 µM unless noted 101%

CC1=C2[C@@H](CC1)[C@]1(C)O[C@@](C(C)C)(C[C@H]1OC(=O)CO)[C@H]2OC(=O)C1CC1c1ccccc1 (stereo not given in full)
inactive: DU-145 prostate; 10 µM unless noted 100% | K-562 leukemia; 10 µM unless noted 67.7% | MALME-3M melanoma; 10 µM unless noted 91.7% | MDA-MB-231 breast; 10 µM unless noted 89.7% | RXF 393 renal; 10 µM unless noted 69.3% | SF-268 CNS; 10 µM unless noted 76.2% | SF-295 CNS; 10 µM unless noted 67.4% | SF-539 CNS; 10 µM unless noted 101% | UACC-257 melanoma; 10 µM unless noted 88.8% | M14 melanoma; 10 µM unless noted 88.3%

O=c1oc2c(Br)cc(Br)cc2cc1-c1cc(-c2ccc(-c3cc(-c4cc5cc(Br)cc(Br)c5oc4=O)nc(-c4cc5cc(Br)cc(Br)c5oc4=O)c3)cc2)cc(-c2cc3cc(Br)cc(Br)c3oc2=O)n1
inactive: DU-145 prostate; 10 µM unless noted 112% | K-562 leukemia; 10 µM unless noted 97.9% | MALME-3M melanoma; 10 µM unless noted 92.6% | MDA-MB-231 breast; 10 µM unless noted 93.7% | RXF 393 renal; 10 µM unless noted 119% | SF-268 CNS; 10 µM unless noted 105% | SF-295 CNS; 10 µM unless noted 106% | SF-539 CNS; 10 µM unless noted 107% | UACC-257 melanoma; 10 µM unless noted 109% | M14 melanoma; 10 µM unless noted 107%

COc1nc2ccc(C)cc2cc1/C=[N+](\[O-])c1ccccc1
inactive: DU-145 prostate; 10 µM unless noted 95.5% | K-562 leukemia; 10 µM unless noted 33.6% | MALME-3M melanoma; 10 µM unless noted 94% | MDA-MB-231 breast; 10 µM unless noted 78% | RXF 393 renal; 10 µM unless noted 101% | SF-268 CNS; 10 µM unless noted 86.2% | SF-295 CNS; 10 µM unless noted 90.3% | SF-539 CNS; 10 µM unless noted 89.8% | UACC-257 melanoma; 10 µM unless noted 95.7% | M14 melanoma; 10 µM unless noted 86.8%

COc1ccc(C(=O)/C=C/c2ccc(OCc3ccc(Cl)cc3)cc2)cc1OC
active: MALME-3M melanoma; 100 µM -19.5% | MDA-MB-231 breast; 100 µM -22.5% | RXF 393 renal; 100 µM -2.05%
inactive: DU-145 prostate; 10 µM 95.2% | DU-145 prostate; 100 µM 14.9% | K-562 leukemia; 10 µM 67.9% | K-562 leukemia; 100 µM 52.2% | MALME-3M melanoma; 10 µM 110% | MDA-MB-231 breast; 10 µM 110% | RXF 393 renal; 10 µM 110% | SF-268 CNS; 10 µM 100% | SF-268 CNS; 100 µM 14% | SF-295 CNS; 10 µM 98.4% | SF-295 CNS; 100 µM 16.2% | SF-539 CNS; 10 µM 106% | SF-539 CNS; 100 µM 32.5% | UACC-257 melanoma; 10 µM 94.3% | UACC-257 melanoma; 100 µM 35.4% | M14 melanoma; 10 µM 95.9% | M14 melanoma; 100 µM 54.4%

CC(=O)OC[C@]12CCC(C)(C)C=C1[C@H]1CC[C@@H]3[C@@]4(C)CCCNC(C)(C)[C@@H]4CC[C@@]3(C)[C@]1(C)CC2
inactive: DU-145 prostate; 10 µM unless noted 87.4% | K-562 leukemia; 10 µM unless noted 14.2% | MALME-3M melanoma; 10 µM unless noted 41.9% | MDA-MB-231 breast; 10 µM unless noted 82.1% | RXF 393 renal; 10 µM unless noted 89.2% | SF-268 CNS; 10 µM unless noted 81.2% | SF-295 CNS; 10 µM unless noted 100% | SF-539 CNS; 10 µM unless noted 95.2% | UACC-257 melanoma; 10 µM unless noted 31.9% | M14 melanoma; 10 µM unless noted 64.8%

Nn1c(-c2ccc(Cl)cc2)nc2c(-c3ccc(Cl)cc3)nc3ccc(Cl)cc3c2c1=O
active: DU-145 prostate; 10 µM unless noted -32.5% | RXF 393 renal; 10 µM unless noted 1.11% | UACC-257 melanoma; 10 µM unless noted 3.36% | M14 melanoma; 10 µM unless noted -0.438%
inactive: K-562 leukemia; 10 µM unless noted 18.5% | MALME-3M melanoma; 10 µM unless noted 10.1% | MDA-MB-231 breast; 10 µM unless noted 36.6% | SF-268 CNS; 10 µM unless noted 14.8% | SF-295 CNS; 10 µM unless noted 22.6% | SF-539 CNS; 10 µM unless noted 14.1%

O=C(NNc1ccccc1)C1CCCN1 (stereo not given)
inactive: DU-145 prostate; 10 µM unless noted 60.7% | K-562 leukemia; 10 µM unless noted 11% | MALME-3M melanoma; 10 µM unless noted 76.4% | MDA-MB-231 breast; 10 µM unless noted 86.1% | RXF 393 renal; 10 µM unless noted 107% | SF-268 CNS; 10 µM unless noted 64.6% | SF-295 CNS; 10 µM unless noted 85% | SF-539 CNS; 10 µM unless noted 80.5% | UACC-257 melanoma; 10 µM unless noted 88.6% | M14 melanoma; 10 µM unless noted 43.1%

CN(C)CC1(C)Cc2ccsc2C1O (stereo not given)
inactive: DU-145 prostate; 10 µM unless noted 116% and 97.1% | K-562 leukemia; 10 µM unless noted 104% and 92.8% | MALME-3M melanoma; 10 µM unless noted 98.8% | MDA-MB-231 breast; 10 µM unless noted 113% and 111% | RXF 393 renal; 10 µM unless noted 108% and 109% | SF-268 CNS; 10 µM unless noted 113% and 102% | SF-295 CNS; 10 µM unless noted 121% and 115% | SF-539 CNS; 10 µM unless noted 93.4% and 105% | UACC-257 melanoma; 10 µM unless noted 108% and 110% | M14 melanoma; 10 µM unless noted 111% and 108%

CC(C)(C)c1cc(C(C)(C)c2ccccc2)cc(Cc2cc(C(C)(C)c3ccccc3)cc(C(C)(C)C)c2O)c1O
inactive: DU-145 prostate; 10 µM unless noted 123% | K-562 leukemia; 10 µM unless noted 48% | MALME-3M melanoma; 10 µM unless noted 97.4% | MDA-MB-231 breast; 10 µM unless noted 105% | RXF 393 renal; 10 µM unless noted 95.5% | SF-268 CNS; 10 µM unless noted 98.4% | SF-295 CNS; 10 µM unless noted 116% | SF-539 CNS; 10 µM unless noted 101% | UACC-257 melanoma; 10 µM unless noted 105% | M14 melanoma; 10 µM unless noted 116%

O=C(NNc1ccccc1)c1ncc[nH]1
active: K-562 leukemia; 10 µM unless noted 7.21%
inactive: DU-145 prostate; 10 µM unless noted 55.8% | MALME-3M melanoma; 10 µM unless noted 54.1% | MDA-MB-231 breast; 10 µM unless noted 81.5% | RXF 393 renal; 10 µM unless noted 107% | SF-268 CNS; 10 µM unless noted 59.3% | SF-295 CNS; 10 µM unless noted 90.2% | SF-539 CNS; 10 µM unless noted 48.7% | UACC-257 melanoma; 10 µM unless noted 71.5% | M14 melanoma; 10 µM unless noted 37.4%
